Screening data: PubChem BioAssay, National Center for Advancing Translational Sciences (NCATS)
PNC assembly inh: High Content Assay for Compounds that inhibit the Assembly of the Perinucleolar Compartment; PC3M PTB-GFP, PNC prevalence imaging, 16 h; active compounds read low; activity change (PNC), negative = inhibition, % at 10 µM; hit rate 3.1% among 140,000; AID 2417, 2010;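 active = readout at or below -70, meaning at least 70% loss of cells showing the perinucleolar compartment, a nuclear body marking cancer cells; inconclusive = readout between -30 and a set limit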;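 also: plate controls were DMSO wells for no effect and camptothecin positive control wells for full effect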
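PC3M cells stably expressing PTB-GFP, 750–1000 cells/well, treated 16 h at 37 °C with compound (23 nl of library stock), in duplicate. After paraformaldehyde fixation and Hoechst stain, imaged at 20x; PNC prevalence scored by image analysis.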
HTT aggregate: qHTS Multiplex Assay to Identify Dual Action Probes in a Cell Model of Huntington: Aggregate Formation (GFP); PC12 HttQ103-GFP aggregates, Acumen cytometry, 40 h; Potency, µM (doses to about 46.1 µM), inactives show at the top dose activity change, negative = inhibition, usual class: inhibitors; hit rate 1.1% among 220,000; also: potency is read from the fitted curve at half-maximal effect; % is scaled to controls: 0 for no effect and ±100 for the full control effect; nearly all actives have a fitted effect of over 60% in size
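Ecdysone-promoter PC12 model expressing HTT exon 1 Q103 fused to GFP, induced by tebufenozide at 100 nM final. Compounds titrated; aggregates sized 1–25 µm scored on a 488 nm laser cytometer.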
HTT ATP protect: qHTS Multiplex Assay to Identify Dual Action Probes in a Cell Model of Huntington: Cytoprotection (ATP); PC12 HTT-Q103 induced, cytoprotection, ATP luminescence, 40 h; hit rate 0.14% among 230,000; Potency, µM (highest dose often 56.4 µM), inactives show cytoprotection (ATP increase), actives largely listed as activators; also: potency is read from the fitted curve at half-maximal effect; % of control where 0% means no effect; nearly all actives have a fitted effect of over 45% in size
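Quantitative HTS on tebufenozide-induced (100 nM) PC12 cells expressing HTTQ103 exon 1–GFP; compounds tested as a concentration series; survival measured via cellular ATP.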
Numbers without * were called inactive; ? = inconclusive; / = no result shown; [ ] = dose if it differs, or a comment. Shown is part of a subset that was picked to be rich in hits. Unless noted, calls follow the shape of the dose curve; as a rule, active = well fitted curve in the direction sought with a large enough effect; inconclusive = small, poorly fitted or top-dose-only effect, or another doubt; inactive = no such curve, though single readings can be large; an effect the other way counts as inactive or inconclusive.

SMILES	PNC assembly inh	HTT aggregate	HTT ATP protect
O=C1COCCOCCOCC(=O)NCCN1	/	38.6%[9.22 µM]	16.7%[10 µM]
Clc1ccccc1CN(Cc1ccco1)Cc1nnnn1C1CCCC1	?	-10.2%	-5.0%[1.9 µM]
Cc1nn2cc(-c3ccccc3)nc2[nH]c1=O	?	-15.3%	-4.0%
COc1cc(OC)cc(C(=O)NC(=S)Nc2ccc(N3CCCC3)cc2)c1	?	22.1%	18.7%[10 µM]
CCNc1ncc2nc(-c3cccs3)c(=O)n(CCc3ccccc3)c2n1	/	/	1.41µM*
Cc1ccc(NC(=O)Nc2ccc(C(=O)N3CCOCC3)cc2)cc1	?	-17.3%	0.7%
COc1ccc(NC(=S)N(CCCN2CCOCC2)Cc2cn(C)c3ccccc23)cc1OC	13.7	-26.9%	-24.8%[10 µM]
CN1C(=O)CC(C(=O)O)SC1=Nc1cc(Cl)cc(Cl)c1 (centres undefined)	-86.9*	-1.4%	/
CCOC(=O)c1sc(NC(=O)CSc2n[nH]c(-c3ccc(Cl)cc3Cl)n2)c(C#N)c1C	60.2	12.6µM*	-66.2%
CC1CN(S(=O)(=O)c2ccc(C(=O)Nc3nnc(-c4ccco4)o3)cc2)CC(C)O1 (centres undefined)	/	?	-76.2%
CCC(C)C1NC(=O)C(Cc2ccc(O)cc2)NC(=O)C(N)CSSCC(C(=O)N2CCCC2C(=O)NC(CC(C)C)C(=O)NCC(N)=O)NC(=O)C(CC(N)=O)NC(=O)C(CCC(N)=O)NC1=O (centres undefined)	/	1.0%	8.1%
Cc1cc(/C=N/n2cnnc2)c(O)c([N+](=O)[O-])c1	-118.2*	3.2%	/
COc1cccc(/C(C#N)=C/c2c(-c3ccc(Cl)cc3)nc3c(C)cccn23)c1	-99.4*	-13.4%	-12.0%[10 µM]
COc1ccc(N2COC3c4cccc5cccc(c45)C32)cc1 (centres undefined)	11.3	?	26.9%[1.9 µM]
NC(=Nc1ccccc1)Nc1ccccc1	/	17.4%	30.8%
CC(=O)c1ccccc1OCCn1nnc(-c2ccc(C)cc2)n1	223.1	20µM*	2.1%[10 µM]
COc1ccc2c(c1)c1ncn(Cc3ccc(F)cc3)c(=O)c1n2C	/	-0.4%[9.22 µM]	7.1%[10 µM]
COC(=O)c1scc(C)c1N/N=C(\C)c1ccc(F)cc1F	13.9	14.3%	15.5%[10 µM]
N#C/C(=C/c1ccc(N2CCOCC2)o1)c1ccc(Br)cc1	29.7	?	9.5%
CCc1ccc(NC2=CC(=O)CC(c3ccco3)C2)cc1 (centres undefined)	?	-10.6%	-8.2%
CC(C)C(=O)N(c1ccc2oc(=O)sc2c1)S(=O)(=O)c1cccs1	6.7	/	12.6µM*
Cc1ccc(Nc2ncnc(N)n2)cc1	/	5.3%[9.22 µM]	2.6%[10 µM]
COc1ccc2[nH]cc(CCNc3ccnc(-c4ccccc4C(F)(F)F)n3)c2c1	/	/	-4.3%
Cc1ccc(NC(=O)CSc2nnc(CNC(=O)c3c(F)cccc3Cl)o2)cc1	-91.3*	-11.0%	-5.4%
O=S(=O)(Nc1ccc(Cl)nn1)c1ccccc1	/	22.0%	-0.8%
SMILES	PNC assembly inh	HTT aggregate	HTT ATP protect
Cc1ccc(C(=O)Nc2nc(C(C)(C)C)cs2)s1	-8.6	?	-64.0%
CCCNC(=O)c1cc(SC)ccc1Cl	32.6	-3.3%	16.1%
Cc1cccc(C)c1OCc1n[nH]c(=S)o1	52.8	-7.2%	17.6%[1.9 µM]
CCOc1ccc(NC(=O)c2cnsn2)cc1	?	-9.2%	-110.0%[0.074 µM]
COc1ccc(NC(=S)NC(NC(=O)c2cccc(Cl)c2)C(Cl)(Cl)Cl)c([N+](=O)[O-])c1 (centres undefined)	12.9	28.2µM*	17.6%[10 µM]
Cc1ccc(NS(=O)(=O)c2ccc(Cl)c(C(=O)Nc3ccccc3-c3nc4ccccc4[nH]3)c2)cc1C	-9.1	11.2µM*	-27.3%[10 µM]
COc1ccc(OC)c(C2=NOC(C(=O)Nc3c(C)n(C)n(-c4ccccc4)c3=O)C2)c1 (centres undefined)	/	-28.7%[9.22 µM]	6.6%
COCCN(C(=O)CN1CCN(S(=O)(=O)c2ccc(F)cc2)CC1)c1c(N)n(Cc2ccccc2)c(=O)[nH]c1=O	31.5	-11.5%	39.3%[10 µM]
N#CC1=C2SCC(O)(c3ccccc3)N2C(=O)CC1c1cccs1 (centres undefined)	-88.6*	-11.3%	11.6%
Nc1ncnc2nc(N3CCN(C(=O)c4ccccc4)CC3)[nH]c12	0.5	12.1%	-1.5%
C=CCn1c(SCC(=O)Nc2sccc2C(N)=O)nc2sc(CC)cc2c1=O	-9.2	-20.1%	-22.3%
COCCCNC(=O)C1CCCCN1S(=O)(=O)c1ccc(F)cc1 (centres undefined)	-13.7	10.7%	-2.5%[0.074 µM]
Cn1cc(/C=N/n2cnc3scc(-c4ccc(Cl)cc4)c3c2=O)c2ccccc21	-99.0*	26.9%	-148.5%[0.074 µM]
Cc1nn(C)cc1CNC(=O)Nc1ccc(Br)cc1Cl	31.6	?	-14.9%
CCOC(=O)c1c(C)n(OCc2ccccc2)c2ccc3nonc3c12	26.0	10.2%	-1.4%[10 µM]
Cc1ccc(N2CC3=C(C2=O)C(c2ccccc2)NC(=O)N3C)cc1 (centres undefined)	-23.9	5.4%	-0.9%
COc1cccc(C(C(=O)NC2CCCCC2)N(C(=O)c2ccco2)c2ccc(-n3cnnn3)c(C)c2)c1 (centres undefined)	-100.0*	-1.0%	12.9%[10 µM]
O=C(OCC(O)CN1CCCCC1)C12CC3CC(CC(C3)C1)C2 (centres undefined)	-5.6	6.2%[9.22 µM]	-11.4%
O=c1[nH]c(=O)n([C@H]2C[C@H](O)[C@@H](CO)O2)cc1F	22.5	-15.3%	18.0%[1.9 µM]
Cc1ccc2nc(C3CCN(S(=O)(=O)c4ccc5ccccc5c4)CC3)[nH]c2c1	1.4	17.8µM*	-77.1%
O=S(=O)(Nc1cccnc1)c1cccc(C(F)(F)F)c1	-91.5*	4.1%	15.3%[0.074 µM]
CN(C)S(=O)(=O)c1ccc(C(=O)Nc2nnc(-c3cccs3)o2)cc1	/	?	28.1%[10 µM]
CS(=O)(=O)c1ccc2nc(NC(=O)Cc3ccccc3)sc2c1	/	4.1%[9.22 µM]	-1.2%
COc1ccccc1Oc1coc2c(CN(C)C)c(O)ccc2c1=O	64.9	-1.0%	15.2%
CNc1cc(-n2nc(C)cc2-c2ccccc2)ncn1	-8.5	1.6%	-13.4%
SMILES	PNC assembly inh	HTT aggregate	HTT ATP protect
CCCn1nnc2ccccc2c1=O	6.3	4.2%	11.7%
COc1cccc(/C=C/C(=O)OCC(=O)c2cc(C)n(CC3CCCO3)c2C)c1OC (centres undefined)	-1.3	13.2%	17.7%[10 µM]
CCC(CC)c1nnc(NC(=O)[C@@H](NC(=O)c2cccc(C)c2)C(C)C)s1	-97.3*	10.7%	23.2%[1.9 µM]
Cc1sc(NC(=O)COc2ccccc2)c(C#N)c1C	/	-9.3%	0.3%
O=c1cc(-c2ccccc2F)nc(-c2ccccc2F)o1	-8.2	2.0%	-5.0%[10 µM]
CC1CCN(c2c(NCC3CCC(C(=O)Nc4ccccn4)CC3)c(=O)c2=O)CC1 (centres undefined)	-118.9*	5.9%	/
O=C(c1cc(-c2cccc(O)c2)on1)N1CCOCC1	-84.7*	-15.0%	-6.6%[10 µM]
O=C(CN1CCOCC1)Nc1nc(-c2ccc3c(c2)CCN3S(=O)(=O)c2ccccc2)cs1	10.4	?	-17.1%[10 µM]
COc1ccc(OC)c2sc(NC(=O)CCSc3ccccc3)nc12	-87.8*	-20.6%	-9.6%[10 µM]
Cn1c(SCC(=O)N2c3ccccc3Sc3ccc(Cl)cc32)nnc1-c1ccco1	-0.4	4.2%	11.7%[10 µM]
